Screening results (PubChem)
Only some compounds are listed: those with a hit (about 1.6% of all), similar ones and a draw of the others.
KCNQ2 inh – inhibitors of rat KCNQ2 potassium channel | CHO-K1 KCNQ2, FluxOR thallium flux, 20 min; stronger effect = lower value | AID 2156 | 310,000 compounds, 1.1% hits | B-score at 10 µM | O88943;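 active = fluorescence ratio B-score at most minus 3 library SDs, with starting brightness B-score within 2 library SDs, cut at about -5.5 in these data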
Target sequence (O88943 whole entry, looked up): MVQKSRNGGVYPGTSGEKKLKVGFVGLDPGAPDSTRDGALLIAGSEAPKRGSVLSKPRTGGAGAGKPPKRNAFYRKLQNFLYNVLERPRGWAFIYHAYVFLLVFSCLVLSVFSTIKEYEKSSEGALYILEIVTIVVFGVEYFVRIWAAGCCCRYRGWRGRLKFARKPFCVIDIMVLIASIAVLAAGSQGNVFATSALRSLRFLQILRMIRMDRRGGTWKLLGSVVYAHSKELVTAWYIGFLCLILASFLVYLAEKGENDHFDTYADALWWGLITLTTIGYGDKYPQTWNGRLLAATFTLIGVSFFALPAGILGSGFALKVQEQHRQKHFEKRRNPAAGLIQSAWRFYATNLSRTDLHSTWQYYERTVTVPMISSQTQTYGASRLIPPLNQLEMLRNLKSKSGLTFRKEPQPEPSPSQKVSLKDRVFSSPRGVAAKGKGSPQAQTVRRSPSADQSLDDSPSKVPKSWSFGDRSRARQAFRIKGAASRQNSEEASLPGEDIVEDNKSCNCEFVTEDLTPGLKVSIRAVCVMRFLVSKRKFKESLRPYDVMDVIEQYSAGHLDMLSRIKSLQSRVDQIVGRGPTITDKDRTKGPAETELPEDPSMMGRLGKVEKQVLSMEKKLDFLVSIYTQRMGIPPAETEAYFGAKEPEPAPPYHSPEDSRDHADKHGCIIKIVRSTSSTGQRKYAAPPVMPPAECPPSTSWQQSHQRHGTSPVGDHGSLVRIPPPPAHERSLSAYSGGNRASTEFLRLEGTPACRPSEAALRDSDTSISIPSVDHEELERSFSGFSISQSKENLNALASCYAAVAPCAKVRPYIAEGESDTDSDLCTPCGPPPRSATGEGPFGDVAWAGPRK
KCNQ2 enhance – potentiators of rat KCNQ2 potassium channel | O88943 | CHO-K1 KCNQ2, FluxOR thallium flux fluorescence; stronger effect = higher value | B-score at 10 µM | 310,000 compounds, 0.54% hits | AID 2239;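 active = fluorescence ratio B-score at least 3 SD of library B-scores, with initial fluorescence B-score within 3 of them, cut at about 5.3 in these data; same plate scores as AID 2156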;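 also: B-score of peak minus minimum over baseline fluorescence ratio after K+ and Tl+ stimulus; positive B-score means potentiation of KCNQ2 with more thallium influx and brighter signal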
* hit, by the source's call; i = inactive; . = no result shown.

SMILES | KCNQ2 inh | KCNQ2 enhance
O=S(=O)(c1ccc(Cl)s1)N1CCN(CCc2ccccc2)CC1 | i | 0.56
O=C1CCCN1c1ccc(S(=O)(=O)NCc2ccc(F)cc2)cc1 | i | 0.31
COCCN(C(=O)COC(=O)Cc1ccc(Cl)cc1Cl)c1c(N)n(Cc2ccccc2)c(=O)[nH]c1=O | i | 0.68
S=C(NCCc1ccccc1)Nc1ccc(Br)cn1 | i | .
CN(CC(=O)Nc1ccccc1C(F)(F)F)C(=O)COc1ncnc2ccccc12 | i | 0.71
CC(=O)Nc1ccc(NC(=O)C2CC(=O)N(c3ccccc3Cl)C2)cc1 (stereo not given) | i | 21*
COc1ccc(-c2cc3c(=O)n(CC(=O)Nc4cccc(Cl)c4)nc(C)n3n2)cc1 | i | 0.07
Cc1ccc(S(=O)(=O)N2CCCC2C(=O)NCc2ccccc2Cl)cc1 (stereo not given) | -6.6* | -6.6
O=c1c2cc(-c3ccccc3)sc2ncn1/N=C/c1ccco1 | -5.9* | -5.9
N#Cc1cn(-c2cccc(C(F)(F)F)c2)c(=O)[nH]c1=O | i | .
O=C(O)CC1(CC(=O)Nc2ccc3ccccc3c2)CCCCC1 | i | .
O=C(NCc1ccccc1)C1CCN(c2nc(-c3ccccc3)nc3c2CCC3)CC1 | -5.8* | -5.8
Cc1ccc(C(=O)O/N=C(\N)c2ccc(Br)cc2)cc1C | i | 0.55
O=C(Nc1ccccc1C(=O)Nc1ccccc1C(=O)O)c1ccccc1 | -5.9* | -5.9
CCCC1(C(=O)OC)NC(c2ccc(OC)cc2OC)C2C(=O)N(c3cccc(C(C)=O)c3)C(=O)C21 (stereo not given) | -5.9* | -5.9
Cc1nc2c(c(=O)n1CCC1=CCCCC1)c1nc3ccccc3nc1n2/N=C/c1ccccc1 | -5.7* | -5.7
Cc1cc(C)nc(SCC(=O)Nc2nc(-c3ccccc3)c(-c3ccccc3)o2)n1 | i | 0.07
CC(c1ccco1)N(C(=O)COc1ccc(Cl)cc1Cl)c1ccccn1 (stereo not given) | -11* | -11
N#C/C(C(=O)N1CCCC1)=C1/N=C(N)c2ccccc21 | i | 0.06
O=C(Cn1nnc2c(cnn2-c2ccccc2)c1=O)NCc1cccs1 | i | .
Cc1ccccc1Cn1c(CN2CCc3ccccc3C2)nc2c1c(=O)n(C)c(=O)n2C | -6.1* | -6.1
CCCCSCCCNC(=O)Nc1ccc(CC)cc1 | i | 5.6*
COC(=O)Cc1ccc(NC(=S)Nc2ccccn2)cc1 | i | 1.5
CC(=O)Nc1nc(Cn2nnc(-c3ccc4c(c3)OCO4)n2)nc(N(C)C)n1 | i | .
Oc1ccc2ccccc2c1CNc1ccc(Br)cn1 | -6.2* | -6.2
SMILES | KCNQ2 inh | KCNQ2 enhance
CCC1=NN(C(=O)COc2ccccc2C)C(O)(c2ccncc2)C1 (stereo not given) | i | .
O=S(=O)(N1CCCCC1)N1CCN(CC(O)COc2ccc3cc(Br)ccc3c2)CC1 (stereo not given) | i | 1.1
CCOC(=O)c1cnc(-c2ccccc2)nc1C(F)(F)F | i | .
c1ccc(-c2nc(N3CCCCC3)nc3ccccc23)cc1 | i | .
CCOC(=O)c1ccc(-c2ccc3c(=O)c4ccccc4n(C)c3c2)cc1F | i | 1.8
Cn1nc(-c2ccccn2)nc2c(=O)n(C)c(=O)nc1-2 | i | 7.4*
COc1cccc(NC(=O)COC(=O)CCn2c(C)csc2=O)c1 | i | .
O=C(CC(c1ccccc1)c1ccccc1)NCC1CCCO1 (stereo not given) | i | .
CC(=C/c1ccccc1)/C=N/Nc1nc(N2CCCCC2)nc(N2CCCCC2)n1 | i | .
C=CCn1c(=O)c(C(=O)Nc2ccccc2S(N)(=O)=O)c(O)c2ccccc21 | i | 5.7*
O=C(NC(=S)Nc1cccc2c(O)cccc12)c1ccco1 | i | 0.76
Nn1c(SC/C=C/c2ccccc2)nnc1-c1ccncc1 | i | .
Cn1ncc(Cl)c1C(=O)N/N=C/c1ccccn1 | i | .
CN1CCN(c2nc3c(c(=O)[nH]c(=O)n3C)n2Cc2ccccc2)CC1 | i | 0.01
CCCSc1ccc(C(=O)Nc2ccc(Cl)cc2)cn1 | i | 0.31
Cc1nnc(SCC(=O)Nc2ccccc2)c2ccccc12 | i | .
O=C(NC(=S)Nc1nc(-c2cccc3ccccc23)cs1)c1cc2ccccc2o1 | i | 8.2*
OC(CNCc1ccccc1F)(c1ccc(F)cc1)c1ccc(F)cc1 | i | .
O=C(COC(=O)/C=C/c1ccc(C(F)(F)F)cc1)NCc1ccco1 | i | .
Cc1ccc(S(=O)(=O)NC2c3cccc4cccc(c34)C2Sc2ncccn2)cc1 (stereo not given) | -7* | -7
CCOc1ccccc1NC(=O)C(NCCc1ccc(OC)cc1)c1ccccc1 (stereo not given) | i | .
Cc1ccccc1OCCc1c(C)[nH]c(=S)[nH]c1=O | i | 0.01
COc1ccc(C(CNC(=O)COc2ccccc2C)N2CCCC2)cc1 (stereo not given) | i | .
O=C(O)/C=C/C(=O)Nc1ccc(C2(c3ccc(NC(=O)/C=C/C(=O)O)cc3)c3ccccc3-c3ccccc32)cc1 | i | 0.56
Cc1ccc(-c2cccc(C(=O)NCCc3ccccc3)n2)c2ccccc12 | -6.3* | -6.3
SMILES | KCNQ2 inh | KCNQ2 enhance
O=C(c1nc2ccc(Cl)cn2c1CNCC[C@@H]1C[C@@H]2C=C[C@H]1C2)N1CCCCCCC1 | -5.8* | -5.8
O=C(CN1C(=O)NC2(CCCC2)C1=O)Nc1nc2ccc(F)cc2s1 | i | 0.27
CCc1cc(CNC(=O)c2ccc(OC3CCN(C(C)=O)CC3)c(OC)c2)on1 | i | 1
CCCCCOC(=O)Cn1c(=O)oc2ccccc21 | i | .
COC(=O)CN(c1ccccc1)S(=O)(=O)c1ccc(F)cc1 | i | 0.02
CC12CCC(C(=O)N(CC(O)CN3CCCCCC3)C1=O)C2(C)C (stereo not given) | i | .
O=c1c2[nH]c3ccccc3c2ncn1CCC1=CCCCC1 | i | .
C/C(N)=C(/C#N)C(=O)COC(=O)[C@@H](NC(=O)c1ccccc1Cl)C(C)C | i | 1
Cc1cccc(NC(=O)NNC(=O)COc2ccc3ccccc3c2)c1 | i | .
COC(=O)c1cccc(OCC(O)Cn2ccnc2)c1 (stereo not given) | i | .
O=C(O)c1cc(-c2ccccc2)nn1CC1CC(c2cccnc2)=NO1 (stereo not given) | i | 1.3
O=[N+]([O-])c1ccc(C2(O)CN(c3ccccc3)C3=[N+]2CCS3)cc1 (stereo not given) | -6.5* | -6.5
COc1cccc(C2CCCCN(C)C2=O)c1 (stereo not given) | i | 0.18
